NSD2 inh – inhibitors of human histone methyltransferase NSD2; O96028; NSD2 peptide methylation, AlphaScreen, 120 min; inhibition, % at 12.5 µM; 310,000 tested, 0.54% active; in the data active = inhibition above about 50%
Target sequence (O96028 whole entry, looked up): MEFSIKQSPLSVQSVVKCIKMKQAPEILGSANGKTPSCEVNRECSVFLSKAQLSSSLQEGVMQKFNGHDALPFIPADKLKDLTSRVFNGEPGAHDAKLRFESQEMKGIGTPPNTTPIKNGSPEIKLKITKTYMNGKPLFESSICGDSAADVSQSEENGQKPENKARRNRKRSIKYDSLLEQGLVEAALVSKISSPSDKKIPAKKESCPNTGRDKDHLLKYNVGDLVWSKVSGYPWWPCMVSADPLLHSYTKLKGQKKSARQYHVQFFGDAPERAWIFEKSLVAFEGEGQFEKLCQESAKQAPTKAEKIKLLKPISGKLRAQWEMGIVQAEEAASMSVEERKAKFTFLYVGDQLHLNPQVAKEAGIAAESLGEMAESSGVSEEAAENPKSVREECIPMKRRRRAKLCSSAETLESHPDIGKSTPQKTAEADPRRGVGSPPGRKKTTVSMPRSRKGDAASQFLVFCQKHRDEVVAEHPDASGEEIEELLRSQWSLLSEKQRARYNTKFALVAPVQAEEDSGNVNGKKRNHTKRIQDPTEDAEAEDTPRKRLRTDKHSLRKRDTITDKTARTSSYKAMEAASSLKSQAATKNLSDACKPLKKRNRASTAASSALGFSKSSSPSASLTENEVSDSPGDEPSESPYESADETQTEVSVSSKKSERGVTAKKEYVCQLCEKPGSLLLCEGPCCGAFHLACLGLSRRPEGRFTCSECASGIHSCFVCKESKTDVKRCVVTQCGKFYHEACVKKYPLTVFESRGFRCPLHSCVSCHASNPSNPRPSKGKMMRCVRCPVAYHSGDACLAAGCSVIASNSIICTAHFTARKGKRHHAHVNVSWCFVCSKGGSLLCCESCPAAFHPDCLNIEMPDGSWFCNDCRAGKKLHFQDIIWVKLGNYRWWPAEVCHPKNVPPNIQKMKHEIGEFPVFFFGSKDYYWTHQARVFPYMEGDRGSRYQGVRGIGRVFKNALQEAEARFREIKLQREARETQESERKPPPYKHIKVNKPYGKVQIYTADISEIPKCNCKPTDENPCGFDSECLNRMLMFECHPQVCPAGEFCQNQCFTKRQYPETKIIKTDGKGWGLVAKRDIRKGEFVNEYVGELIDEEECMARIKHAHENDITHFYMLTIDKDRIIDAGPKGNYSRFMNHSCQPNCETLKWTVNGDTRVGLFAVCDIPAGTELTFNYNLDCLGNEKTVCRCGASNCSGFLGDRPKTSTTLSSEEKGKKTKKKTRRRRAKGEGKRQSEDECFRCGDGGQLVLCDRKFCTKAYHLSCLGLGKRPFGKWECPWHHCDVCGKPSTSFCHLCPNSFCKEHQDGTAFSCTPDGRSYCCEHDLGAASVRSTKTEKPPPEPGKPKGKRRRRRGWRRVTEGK
N-glyco inh – N-linked glycosylation inhibition; D54 ERlucT glycosylation luciferase reporter, 24 h; percent of 100 nM tunicamycin response; reporter increase, % at 12.5 µM; 360,000 tested, 0.23% active; AID 588692;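 active = mean luciferase reporter signal, scaled so untreated is 0 and the glycosylation-blocking control 100, at or above a set limit in every replicate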;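 note: luciferase carries N-glycosylation sites so blocking glycosylation raises the light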
LMP1 NFkB inh – reduces LMP1-driven NF-kappaB luciferase signal. AID 504558. 350,000 tested, 0.69% active. LMP1-induced NF-kappaB luciferase reporter cells, luminescence. inhibition, % at 12.5 µM; in the data active = inhibition above about 41%
PAX8 reporter – inhibitors of PAX8 transcriptional activity in RMG-I cells; 360,000 tested, 1.2% active; RMG-I TPO-luciferase reporter, SteadyGlo, 24 h; inhibition, % at 12.6 µM;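 active = mean replicate inhibition at least 60% with every replicate also reaching 60%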;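 note: luciferase light reporting Pax8 driven TPO promoter activity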
Env fusion inh – blocks HIV Env-driven cell-cell fusion; 360,000 tested, 1.1% active; HeLa-JRFL Env/CEM21 cell fusion, luciferase; inhibition, % at 12.3 µM;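 active = mean replicate inhibition score of at least 50 and every replicate individually at or above 50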
Shn3 inh set2 – reduces Shn3 3'UTR luciferase signal in osteoblasts. Clone20 osteoblast Shn3 3'UTR firefly luciferase, 24 h. inhibition, % at 12.5 µM. 360,000 tested, 0.52% active;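 active = mean inhibition of at least 75% with every replicate also reaching 75%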
Large screens that a line does not name were inactive. Most compounds without a hit are left out; they make up all but 2.8% or so of the library.

O=C(CN1CCN(S(=O)(=O)c2ccc(Cl)cc2)CC1)c1ccc(O)c(O)c1	NSD2 inh 121 (no result: PAX8 reporter, Env fusion inh)
C[C@@H]1CN([C@H](C)CO)C(=O)c2cc(C3=CCCC3)cnc2O[C@@H]1CN(C)C(=O)C1CCOCC1	none (no result: NSD2 inh, N-glyco inh, LMP1 NFkB inh, Shn3 inh set2)
Cc1ccc2c(c1)CC1(CN2C)C(=O)OC2(CCCCC2)OC1=O	none (no result: PAX8 reporter)
Cc1ccc(Cl)cc1-n1c(SCC(=O)NCCC2=CCCCC2)nc2n[nH]c(C)c2c1=N	none
CCOc1ccc(N(CC(=O)NCc2ccc3c(c2)OCO3)C(=O)c2csnn2)cc1	none
CC(=O)c1c(C)[nH]c(C(=O)OCC(=O)Nc2ccc(C)cc2[N+](=O)[O-])c1C	Env fusion inh 88
CS(=O)(=O)c1cccc(C(=O)Nc2ccc(-c3nc4ccccc4[nH]3)cc2)c1	N-glyco inh 46
Cn1c(=O)c2c(ncn2Cc2ccc(Cl)c(Cl)c2)n(C)c1=O	Env fusion inh 65.9 (no result: PAX8 reporter)
CC(NC(=O)c1cc(Br)ccc1Br)c1ccccc1 (stereo not drawn)	none (no result: N-glyco inh, LMP1 NFkB inh, Shn3 inh set2)
C[C@H](CO)N1C[C@H](C)[C@H](CN(C)Cc2ccc(Oc3ccccc3)cc2)Oc2ccc(NS(C)(=O)=O)cc2CC1=O	none (no result: NSD2 inh, N-glyco inh, LMP1 NFkB inh, Env fusion inh, Shn3 inh set2)
C[C@@H]1CN([C@@H](C)CO)S(=O)(=O)c2ccc(C#Cc3ccc(F)cc3)cc2O[C@@H]1CN(C)C(=O)NC1CCCCC1	PAX8 reporter 85 (no result: NSD2 inh, N-glyco inh, LMP1 NFkB inh, Shn3 inh set2)
C[C@@H]1CN([C@H](C)CO)C(=O)c2cc(NC(=O)CCC(F)(F)F)ccc2O[C@@H](C)CCCCO[C@H]1CN(C)C(=O)Nc1cccc2ccccc12	none (no result: NSD2 inh, N-glyco inh, LMP1 NFkB inh, Shn3 inh set2)
Cc1noc(C)c1CSc1nc2sc(C)c(C)c2c(=O)n1-c1ccccc1	none (no result: PAX8 reporter, Env fusion inh)
CNC[C@H]1Oc2ncc(C#CCC(C)C)cc2C(=O)N([C@H](C)CO)C[C@H]1C	none (no result: NSD2 inh, N-glyco inh, LMP1 NFkB inh, PAX8 reporter, Shn3 inh set2)
COc1ccc2cc(-c3cc(C(=O)OCC(=O)NC4CCS(=O)(=O)C4)c4ccccc4n3)ccc2c1 (stereo not drawn)	LMP1 NFkB inh 50
COCC(=O)N1[C@H](CO)[C@H]2c3ccccc3N(C(=O)c3ccncc3)C[C@H]21	none (no result: NSD2 inh, N-glyco inh, LMP1 NFkB inh, Env fusion inh, Shn3 inh set2)
C[C@H](CO)N1C[C@H](C)[C@H](CN(C)C(=O)Nc2ccc3c(c2)OCO3)Oc2ccc(NC(=O)Cc3ccccc3)cc2C1=O	none (no result: NSD2 inh, N-glyco inh, LMP1 NFkB inh, Shn3 inh set2)
O=C(C[C@@H]1CC[C@@H]2[C@H](COC[C@@H](O)CN2S(=O)(=O)c2cccc(Cl)c2)O1)Nc1ccc(-c2ccccc2)cc1	PAX8 reporter 83.0 (no result: NSD2 inh, N-glyco inh, LMP1 NFkB inh, Env fusion inh, Shn3 inh set2)
Cc1cccc(N(C(=O)C(F)(F)F)C(C(=O)NC2CCCCC2)c2cccs2)c1 (stereo not drawn)	none (no result: PAX8 reporter, Env fusion inh)
CCCCS(=O)(=O)N1CCN(C(=O)C(=O)c2cccc(C(F)(F)F)c2)CC1	Env fusion inh 90.6 (no result: NSD2 inh, N-glyco inh, LMP1 NFkB inh, Shn3 inh set2)
Cc1nn(S(=O)(=O)c2cccs2)c(C)c1Sc1ccc([N+](=O)[O-])cc1	Env fusion inh 97.4
COc1ccc(NC(=O)C2CCCN(c3c4c(nc5ncnn35)CCC4)C2)cc1OC (stereo not drawn)	none (no result: PAX8 reporter)
Cc1cc(Nc2cc(Cl)nc(Sc3ccc(NC(=O)C4CC4)cc3)n2)n[nH]1	PAX8 reporter 75 (no result: NSD2 inh)
CN1CCN(C(=O)C[C@H]2C[C@@H]3c4cc(NC(=O)c5cccnc5)ccc4O[C@@H]3[C@@H](CO)O2)CC1	none (no result: NSD2 inh, N-glyco inh, LMP1 NFkB inh, Shn3 inh set2)
COC(=O)C1=C(C)N(Cc2cccc(C(F)(F)F)c2)C(=NCc2ccc(OC)cc2)NC1c1cccc(Cl)c1 (stereo not drawn)	none (no result: N-glyco inh, LMP1 NFkB inh, Shn3 inh set2)
C[C@H]1CN([C@@H](C)CO)S(=O)(=O)c2ccc(C#Cc3ccc(F)cc3)cc2O[C@H]1CN(C)C(=O)NC1CCCCC1	PAX8 reporter 78 (no result: NSD2 inh, N-glyco inh, LMP1 NFkB inh, Shn3 inh set2)
CC(=O)Nc1ccc(OCCCNC(=O)c2c(-c3ccccc3)noc2C)cc1	LMP1 NFkB inh 58
O=C(C[C@H]1CC[C@@H]2NC[C@H](O)COC[C@H]2O1)Nc1ccccc1	none (no result: NSD2 inh, N-glyco inh, LMP1 NFkB inh, Env fusion inh, Shn3 inh set2)
Cn1c(=O)[nH]c(=O)c2c1nc(N1CCN(Cc3ccccc3)CC1)n2CCCc1ccccc1	N-glyco inh 37 (no result: PAX8 reporter, Env fusion inh)
O=C(c1ccccc1)N1CCCc2ccccc21	none (no result: PAX8 reporter, Env fusion inh)

Screening data (PubChem)
